# From PubChem BioAssay
# Hits are enriched below; roughly 7.3% of the tested compounds scored in any of these assays.
# Rab9 promoter act: qHTS Assay for Rab9 Promoter Activators; Huh7 Rab9 promoter-luciferase reporter, luminescence, 24 h; Potency, µM (highest dose often 9.22 µM), without a hit: at the top dose activation, negative = inhibition, hits mostly activators; 2.8% of 320,000 active; AID 485297, 2010; further: % of control where 0% means no effect; nearly all actives have a fitted effect of over 60% in size
#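 Cell-based reporter: Huh7 stable for Rab9 promoter-driven luciferase, plated in reduced-serum medium with 10% FBS at 1500 cells/well, compound-treated 24 h at 37 °C, luminescence read after 10 min reagent.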
# NPC1 prom act: qHTS Assay for NPC1 Promoter Activators | 2.4% of 320,000 active | AID 485313, 2010 | Potency, µM (doses to about 9.22 µM), for inactives: at the highest dose activation, most hits filed as activators | Huh7 NPC1 promoter luciferase reporter, 24 h; further: % of control where 0% means no effect; nearly all actives have a fitted effect of over 60% in size
#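 Stably transfected Huh7 (NPC1 promoter→luciferase), 1500 cells/well in Opti-MEM + 10% FBS, 2 h settle, then compound 24 h at 37 °C. Luminescence after 10 min with Amplite reagent.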
# SMN2 splice enh: qHTS Assay for Enhancers of SMN2 Splice Variant Expression; HEK293 SMN2-luciferase splicing reporter, luminescence, 30-36 h; AID 1458, 2008; Potency, µM (series often up to 46.1 µM), for the others: top-dose activity change, positive = activation, hits mostly activators; 2.8% of 210,000 active; further: % of control where 0% means no effect; nearly all actives have a fitted effect of over 55% in size
#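 qHTS luciferase splicing reporter: luminescence rises when SMN2 exon 7 is included in transfected HEK293 cells. Compound exposure lasted 30-36 h at 37C, with 4.5 mM final sodium butyrate as control, followed by a ONE-Glo read.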
# KinaseGlo FLuc: Counterscreen for Luciferase (Kinase-Glo TM) Inhibition; AID 1379, 2008; 0.28% of 200,000 active; Potency, µM (doses to about 38.3 µM), for the others: at the top dose activity change, negative = inhibition, usual class: inhibitors; Kinase-Glo luciferase, ATP luminescence, 8 min; Luciferin 4-monooxygenase (Photuris pensylvanica), Q27757; further: on the % scale 0 is the no-effect control and ±100 the full control effect; nearly all actives have a fitted effect of over 60% in size
#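 Compounds were added to a substrate mix at pH 7.2 (50 mM imidazole, 10 uM ATP, within the enzyme's linear range), followed by Kinase-Glo detection reagent; luminescence was measured after 8 minutes at ambient temperature.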
# FLuc modulator: qHTS profiling assay for firefly luciferase inhibitor/activator using purifed enzyme and Km concentrations of substrates (counterscreen for miR-21 project) | purified FLuc, Km substrates, luminescence inhibition | AID 588342, 2011 | 6.9% of 360,000 active | Luciferin 4-monooxygenase (Photinus pyralis), P08659 | Potency, µM (doses to about 57.5 µM), for the others: at the highest dose activity change, negative = inhibition, actives largely listed as inhibitors;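 further: plate controls were vehicle for no effect and reference inhibitor for full effect; nearly all actives have a fitted effect of over 55% in size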
# Target sequence (P08659 whole entry, looked up): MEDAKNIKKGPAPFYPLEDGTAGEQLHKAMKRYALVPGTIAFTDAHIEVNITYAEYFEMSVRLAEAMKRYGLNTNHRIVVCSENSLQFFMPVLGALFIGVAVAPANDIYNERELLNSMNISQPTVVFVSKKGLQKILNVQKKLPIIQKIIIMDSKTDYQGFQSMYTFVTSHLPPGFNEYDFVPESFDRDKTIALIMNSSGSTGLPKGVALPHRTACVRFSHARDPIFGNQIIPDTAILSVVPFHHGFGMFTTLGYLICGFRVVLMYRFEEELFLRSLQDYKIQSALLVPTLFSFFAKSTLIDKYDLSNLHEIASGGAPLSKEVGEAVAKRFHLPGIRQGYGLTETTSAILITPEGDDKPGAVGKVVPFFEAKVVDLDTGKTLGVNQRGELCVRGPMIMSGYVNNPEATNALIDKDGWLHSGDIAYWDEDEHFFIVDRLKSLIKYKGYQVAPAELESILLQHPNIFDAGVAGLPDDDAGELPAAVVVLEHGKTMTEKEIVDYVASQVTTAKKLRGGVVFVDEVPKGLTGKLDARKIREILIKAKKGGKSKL
#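 Purified P. pyralis luciferase, 10 nM final, with Km-level 10 uM D-luciferin and 10 uM ATP in 50 mM Tris acetate pH 7.5, 10 mM Mg acetate, 0.01% Tween-20, 0.05% BSA; 6-point qHTS titration about 60 µM downward; luminescence read.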
# Numbers without * were called inactive; ? = inconclusive; · = no result shown; [ ] = remark or other dose. The call rests on the fitted dose curve; in most records, active means well fitted curve in the direction sought with a large enough effect; inconclusive means small, poorly fitted or top-dose-only effect, or another doubt; inactive means no such curve, though single readings can be large; an effect the other way counts as inactive or inconclusive. Potency means the concentration at half of the fitted maximal effect.
SMILES,Rab9 promoter act,NPC1 prom act,SMN2 splice enh,KinaseGlo FLuc,FLuc modulator
CCOC(=O)CCSc1nc(C)c2cc(C)c(C)cc2n1,-2%,-4%,13%,-1%,?
COC(=O)C1=C(C)N(Cc2ccc3c(c2)OCO3)C(=O)C1,-1%,-4%,-10%,-2%,2%
COC(=O)/C=c1/sc2nc3ccccc3n2c1=O,1%,-4%,?,-10%,?
OCCNc1nc(Nc2ccccc2)nc2ccccc12,-3%,-8%,-34%,0%,?
CCOC(=O)/C(C#N)=C/c1ccc(-c2ccc(Br)cc2)o1,·,·,12%,·,6.7µM*
CC(=O)NCc1ccc(-c2csc(-c3cccs3)n2)cc1,2.2µM*,2µM*,·,·,5.4µM*
Cc1ccc2c(=O)cc(C(=O)Nc3c(C(=O)c4ccc(F)cc4)oc4ccccc34)oc2c1C,·,·,9%,·,-4%
CCN(CC)c1ccc(NC(=O)Nc2cccc3ccccc23)cc1,18%,?,·,·,2.1µM*
O=C(c1ccccc1)n1nnc2ccccc21,·,·,-4%,-5%,?
CCOC(=O)c1c(C)[nH]c(C2=NNC(=Nc3ccccc3)SC2)c1C,2.5µM*,?,·,·,12µM*
O=C(N/N=C\c1ccc(Cl)s1)C1COc2ccccc2O1 (stereo not given),2%,-17%,·,·,-15%
Cc1noc(C)c1C(=O)Nc1nc2ccc(F)cc2s1,3.2µM*,1.6µM*,·,·,4.3µM*
CNC(=S)Nc1cccc(C(=O)OC)c1,2µM*,3.5µM*,·,·,-3%
Cc1ccc(NC(=O)CCn2nc(C)c(S(=O)(=O)N3CCCCC3)c2C)cc1Cl,·,·,·,·,-12%
O=C(Nc1cc(C(=O)Nc2ccccc2C(=O)O)cc(C(=O)Nc2ccccc2C(=O)O)c1)c1ccccc1,-3%,0%,·,·,3%
Brc1ccccc1-c1nc(-c2ccccc2)no1,3.5µM*,27%,4µM*,-25%,0.95µM*
CCc1nnc(NC(=O)CSc2nc(C)c3c(c2C#N)CCCC3)s1,?,?,·,·,8.5µM*
CN1/C(=C/C(=O)c2cccs2)Sc2ccccc21,-21%,5%,7.9µM*,14µM*,1.2µM*
CCOC(=O)c1c(C)[nH]c(C(=O)CSc2ccc(Cl)cc2)c1C,?,?,11µM*,-2%,6µM*
O=C1Cc2ccccc2C(=O)N1OCc1ccc(Cl)cc1Cl,3%,4%,12%,-8%,24µM*
Nc1cccc(CCc2ccncc2)c1,15%,3%,·,·,-3%
COc1cccc(CNC(=O)C2CCN(S(=O)(=O)c3cn(C)cn3)CC2)c1,·,·,·,·,-5%
COc1ccc(-c2cc(C(=O)OC(C)C(=O)Nc3c(C)n(C)n(-c4ccccc4)c3=O)c3ccccc3n2)cc1 (stereo not given),-1%,1%,23%,-1%,13µM*
CC(C)c1ccc(OC(=O)c2ccc3c(=O)n4c(nc3c2)CCC4)cc1,3%,0%,·,·,12µM*
CC1CCN(C(=O)Cn2nnc(-c3cccs3)n2)CC1,2.2µM*,3.5µM*,·,4%,?
SMILES,Rab9 promoter act,NPC1 prom act,SMN2 splice enh,KinaseGlo FLuc,FLuc modulator
c1csc(-c2ccc(N3CCOCC3)nn2)c1,0.5µM*,0.4µM*,·,·,2.4µM*
COc1cccc(-c2nn(-c3ccccc3)cc2C(=O)NCC(=O)O)c1,-2%,1%,4%,0%,9.5µM*
COc1ccccc1NC(=O)c1oc2ccc(C)cc2c1C,?,?,?,14%,9.5µM*
COC(=O)c1sccc1S(=O)(=O)N(CC(=O)NCc1ccccc1)c1ccc(C)c(C)c1,·,·,·,·,-4%
O=C(Cn1c(=O)n(Cc2ccco2)c(=O)c2ccccc21)Nc1ccc(Cl)cc1Cl,·,·,-2%,·,3%
O=C(/C=C/c1ccco1)NCc1ccccn1,11%,0%,10%,0%,-10%
O=c1c2cc3c(cc2nc2sc(Nc4ccccc4)nn12)OCO3,·,·,16%,·,3µM*
CCc1ccc(N2C(=O)C3C4C=CC(CC4)C3C2=O)cc1 (stereo not given),19%,3%,·,·,4.3µM*
Cc1ccc(C(=O)Nc2cccc(NC(=O)c3cccs3)c2)c(C)c1,6%,0%,·,·,12µM*
Cc1ccc(CNc2nc(C)cs2)cc1,1.1µM*,2µM*,·,·,6µM*
Cc1ccc2c(CC(=O)Nc3ccc(S(=O)(=O)N4CCCCC4C)cc3)coc2c1 (stereo not given),·,·,-3%,·,-7%
O=C(O)c1cc(-c2ccco2)nc2ccc(Br)cc12,-5%,0%,0%,-2%,19µM*
CC(C)CCNC(=O)CN1C(=O)COc2ccc(S(=O)(=O)N3CCOCC3)cc21,·,·,1%,·,0%
Cc1c(NC(=O)Cc2ccc(Cl)cc2)cccc1-c1nc2cccnc2s1,·,·,·,·,-7%
Cc1cc(C)n(-c2nc(C)c(C)c(=O)n2CC(=O)Nc2ccc(OC(F)(F)F)cc2)n1,·,·,·,·,2%
Cc1sc2ncn(CC(=O)N3CCN(c4ccc(F)cc4)CC3)c(=O)c2c1S(=O)(=O)N1CCCCC1,·,·,-3%,·,2%
N#Cc1nc(-c2ccc(COc3ccc(Cl)cc3)o2)oc1N1CCCCC1,·,·,·,·,7%
CC1(C)Cc2c(sc(NC(=O)/C=C/C(=O)O)c2C#N)CO1,0%,1%,·,·,?
CC(=O)c1sc(-c2ccccn2)nc1C,-5%,-10%,·,·,3%
Cc1ccc(C(=O)NCC(c2cccs2)S(=O)(=O)c2cccs2)cc1 (stereo not given),·,·,·,·,4%
Cc1csc(C(C#N)C(=O)c2cc3ccccc3o2)n1 (stereo not given),2.8µM*,2.8µM*,11µM*,-18%,1.3µM*
O=C(Nc1ccc(C(F)(F)F)cc1)c1ccccc1,2.5µM*,2.8µM*,·,·,?
Cc1cc(S(=O)(=O)Nc2cc3c(cc2N2CCOCC2)n(C)c(=O)n3C)ccc1F,·,·,10%,·,2%
Cc1cc(NC(=O)CSc2ccc(-c3ccc4c(c3)OCO4)nn2)no1,24%,21%,14%,-8%,12µM*
O=C(CSc1nnc(-c2cccs2)o1)Oc1ccc(Cl)cc1,·,·,·,·,-12%
